High-throughput results (PubChem)
Shiga inhibitor: Shiga toxin inhibition | Vero cells, Shiga toxin protein synthesis inhibition reporter | inhibition, % at 38.7 µM | actives 9.2% (n = 290,000); in the data active = inhibition mostly above about 28%, no sharp cut-off; inactive = mostly below about 43%
NS1 inh: influenza NS1 inhibition. Potency, µM (series often up to 46.1 µM). actives 0.4% (n = 270,000). AID 2326; also: actives are rising curves; nearly all actives have a fitted effect of over 50% in size
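Read-out: OD600 growth recovery of NS1-expressing budding yeast. Cells grown overnight at 30C in -URA glucose medium, washed, resuspended and diluted 1:100 in 2% galactose assay medium, pH 6.0. Same strain lacking NS1 served as positive control.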
Cycloheximide cs: counter-screen for Shiga toxin inhibitors: cycloheximide protein synthesis inhibition; cell reporter, cycloheximide protein synthesis inhibition counterscreen; max response, %; actives 12% (n = 300,000); in the data active = max response mostly above about 13%, no sharp cut-off; inactive = mostly below about 14%; also: read at 38.3 µM for the half of the compounds with a filed dose
Pf growth 96h: inhibits malaria parasite growth, 96 h; P. falciparum luciferase reporter growth, 96 h; Potency, µM (series often up to 28.7 µM), most hits filed as inhibitors; actives 6.9% (n = 320,000); active = well fitted inhibition curve with a large enough effect; inconclusive = small, poorly fitted or top-dose-only effect, or another doubt; inactive = no such curve, though single readings can be large or run the other way
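Luminescence readout: decreased luciferase signal marks inhibited growth of reporter-expressing P. falciparum in infected red cells (2% hematocrit, 0.05% parasitemia final), exposed to compound two generations (96 h, 37 C, 5% CO2).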
SARS PLP yeast: SARS-CoV PLP inhibition in yeast; AID 485353; Potency, µM (doses to about 32.9 µM), usual class: activators; S. cerevisiae expressing SARS-CoV PLpro, growth rescue; actives 0.19% (n = 330,000); also: nearly all actives have a fitted effect of over 55% in size
Pf growth 48h: inhibits P. falciparum growth in the first generation, 48 h; P. falciparum luciferase growth in erythrocytes, 48 h; Potency, µM (doses to about 28.7 µM), usual class: inhibitors; actives 5.9% (n = 310,000); AID 504832; active = well fitted inhibition curve with a large enough effect; inconclusive = small, poorly fitted or top-dose-only effect, or another doubt; inactive = no such curve, though single readings can be large or run the other way
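Luciferase-expressing parasites in RBCs, 2% Hct / 0.1% parasitemia final; RPMI 1640 + 0.5% Albumax; 37 C, 5% CO2, one generation; luminescence read-out, lower signal = inhibition.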
A number is an active result; – = inactive; ? = inconclusive; · = no result shown; [ ] = another dose, or the depositor's remark. An excerpt weighted towards active compounds, which were near 21% of everything screened. Unless noted, calls follow the shape of the full dose curve.

SMILES	Shiga inhibitor	NS1 inh	Cycloheximide cs	Pf growth 96h	SARS PLP yeast	Pf growth 48h
COc1ccccc1CCNC(=O)C(=O)NCC1OCCN1S(=O)(=O)c1ccc(C)cc1 (centres undefined)	–	–	–	–	–	?
COc1ccc(C(C)(C)C)cc1NC(=O)COC(=O)CN1C(=O)NC2(CCCCC2C)C1=O (centres undefined)	·	·	·	·	–	·
C/C(=C\c1ccc(C)o1)C(=O)c1c(C)cc(C)[nH]c1=O	–	·	–	–	–	–
CSc1ncccc1C(=O)Nc1ccc2c(c1)OCCO2	·	·	·	·	–	·
CCCOc1ccc(S(=O)(=O)NNC(=O)c2cc3ccccc3o2)cc1	–	–	14	–	–	–
CCCc1cc(C(=O)Cc2ccc(C(=O)OCC)o2)c(O)cc1O	–	–	–	11.7µM	–	11.7µM
COc1ccc(C)cc1NC(=O)C(=O)NNC(=O)c1ccco1	–	–	–	1.85µM	–	–
COc1ccc(-n2c(SCC(=O)Nc3ccc(C(=O)O)cc3)nnc2-c2ccccc2)cc1OC	–	–	–	–	–	–
CC1Cc2ccccc2N1S(=O)(=O)c1cccc(C(=O)N2CCN(c3ncccn3)CC2)c1 (centres undefined)	–	·	–	?	–	?
O=C(NNc1c2ccccc2nc2ccccc12)C(O)c1ccccc1 (centres undefined)	–	–	–	0.41µM	–	?
CC1CCCCN1C(=O)c1ccccc1NC(=O)c1ccco1 (centres undefined)	–	–	–	10.4µM	–	–
CCOC(=O)CN1C(=O)/C(=C/c2c(F)cccc2Cl)Oc2ccccc21	19.0	–	18.8	–	–	·
Cc1[nH]c(=O)[nH]c(=O)c1/C=N/NC(=O)CCNC(=O)OC(C)(C)C	–	–	18	–	–	–
O=C(c1c(Cl)nc2sccn12)N1CCN(c2cccc(Cl)c2)CC1	–	–	–	–	–	–
S=C(NCc1cccnc1)Nc1ccc2c(c1)OCO2	–	–	26.9	–	–	–
CN(C)CCn1nnnc1SCC1=C(C(=O)O)N2C(=O)[C@@H](NC(=O)Cc3csc(N)n3)[C@H]2SC1	·	·	·	–	·	–
Cc1nn(C)cc1C(C)NC(=O)c1cc(COc2c(F)cccc2F)on1 (centres undefined)	–	–	–	–	–	–
O=C(NNc1c2ccccc2nc2ccccc12)c1ccc(O)cc1O	–	–	–	?	–	?
CC(C)Oc1ccc(S(=O)(=O)N2CCOCC2)cc1NC(=O)C1COc2ccccc2O1 (centres undefined)	·	·	·	12µM	–	12µM
CSc1nnc(N2C(=O)C(O)=C(C(=O)c3ccco3)C2c2cccc(Cl)c2)s1 (centres undefined)	–	–	34	–	–	–
CS(=O)(=O)N1CCN(c2ccc(NC(=S)NC(=O)c3ccc4c(c3)OCO4)cc2)CC1	–	–	–	?	–	–
N#Cc1c(N2C(=O)Nc3ccccc3N2O)sc2c1CCCCCC2	–	–	–	9.3µM	–	–
CCc1cccc(N(CC(=O)NC2CCCCC2)C(=O)c2csnn2)c1	–	–	–	–	–	–
O=C1C2=C(C(=O)c3ccccc31)C1O[C@](c3ccsc3)(Cc3ccccc31)O2	–	–	–	–[5.75 µM]	?	1.2µM
Cc1cc2ncn(/N=C/c3ccc([N+](=O)[O-])s3)c2cc1C	–	–	–	3.7µM	–	2.62µM
SMILES	Shiga inhibitor	NS1 inh	Cycloheximide cs	Pf growth 96h	SARS PLP yeast	Pf growth 48h
Cc1ccc(-n2nc3ccc(N)cc3n2)cc1	–	–	27.8	–	–	–
Cc1cc(=O)n(C)c(=O)n1CC(=O)N1CCCCCC1	–	–	–	?	–	–
CN(Cc1ccc(C(F)(F)F)cc1)C(=O)C1CC(=O)N(Cc2ccco2)C1 (centres undefined)	·	·	·	·	–	·
Cc1ccc(Nc2nc(NCCO)c3ccccc3n2)cc1C	·	–	–	?	–	0.465µM
CN1CCN(c2ccccc2NC(=O)C(Cc2ccccc2)n2cccc2)CC1 (centres undefined)	–	–	–	?	–	10.4µM
C#Cc1cccc(NC(=O)c2ccc(Cl)cc2Cl)c1	70	–	20	–	–	–
Cc1nnc(NC(=O)c2sc3ccccc3c2Cl)s1	–	–	–	–	–	–
O=C(NNc1c2ccccc2nc2ccccc12)c1cccc(O)c1	–	–	–	?	–	13µM
Cc1cccc(NCc2ccc(O)c3ncccc23)c1C	–	–	–	–	–	–
COCCNC(=O)c1cc(-c2cccc(OC)c2)on1	74.3	–	42.5	–	–	–
O=C1CCC(C(=O)N2CCCO2)CN1Cc1cccc(C(F)(F)F)c1 (centres undefined)	44	–	29	–	–	–
COc1ccc(C2c3ccc(O)cc3Oc3ncn4nc(-c5ccccn5)nc4c32)cc1 (centres undefined)	–	?	–	?	–	?
CC(=Nc1ccccc1N)c1c(O)n(C)c(=O)[nH]c1=O	76	–	50	?	–	–
CCOC(=O)c1c(NC(=O)C(NCCN(C)C)c2ccccc2)sc2c1CCCC2 (centres undefined)	–	–	–	?	–	9.3µM
CCOC(=O)/C=c1\s/c(=C\c2c(OCC)ccc3ccccc23)c(=O)n1CC(=O)NCC1CCCO1 (centres undefined)	–	–	–	·	–	12µM
CCOc1ccc(S(=O)(=O)N2CCOCC2)cc1NC(=O)CCOc1ccc(C(C)(C)C)cc1	·	·	·	?	–	?
CC1(C)Cc2c(c(=S)nc(-c3ccccc3)n2CCOCCO)CO1	–	–	–	–	–	–
O=C(Nc1ccc2c(c1)CCC2)c1ccc(Cl)nc1	64	·	59	–	–	–
CC1CCCCN1Cc1c(O)ccc2c(=O)c(-c3ccccc3)coc12 (centres undefined)	–	–	–	–	–	–[0.00184 µM]
CC(C)(C)c1ccc(C(=O)NC(=S)Nc2ccc(N3CCOCC3)cc2)cc1	–	–	–	12µM	?	?
S=C(NCc1cccnc1)Nc1cccc(Cl)c1	–	–	–	?	–	?
NNC(=O)c1cccc(O)c1	57.8	–	67.0	–	–	–
Cc1noc(C)c1CSc1nc2ccccc2s1	–	–	–	–	–	–
COc1ccccc1Nc1nc(-c2sc(NC(=O)c3ccccc3)nc2C)cs1	–	–	–	?	–	?
C=CCn1c(SCC(=O)NC(N)=O)nnc1-c1cc2c(s1)CCC(CC)C2 (centres undefined)	–	–	–	–	–	–
Oc1ccccc1/C=N/n1c2ccccc2c2ccccc21	–	–	–	2.62µM	–	?
CCOC(=O)CSc1nc(-c2cccs2)nc2c1c(=O)n(C)c(=O)n2C	–	–	–	–	–	–
Cc1onc(-c2ccccc2Cl)c1C(=O)NC(=S)Nc1ccc(C(C)C)cc1	–	–	–	13µM	–	5.2µM
Cc1ccc(S(=O)(=O)NC(C)(C)CSc2nncn2C)cc1	–	–	–	–	–[6.58 µM]	·
